# Measured values from the supplement of paper PMC12494721.
# Where a name gives a salt, the structure may show the parent alone.
# Assays:
# Settings in all cases: incubation time: 27 h, anaerobic, 37 °C;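 for the amine columns active = adjusted P below 0.05 in both replicates with a change the same way and a mean fold change under 0.8 or over 1.25; inactive = the rest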
# [1] = system: Clostridium sporogenes DSM 1664; assay: growth (OD595) fold change vs plate DMSO controls (fold change (ratio)); higher = more growth
# Summary of the method: (§1)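 Shaken 96-well cultures in mGAM, grown anaerobically for 27 h at 37 °C, were read at 595 nm. OD came from blank-subtracted readings, corrected for background with 20 µM compound solutions in water and scaled by a calibration factor of 5. Growth is the fold change versus the plate's median DMSO control. Values average 2 biological replicates, and any fold change above 1.5 is NA.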
# Escherichia coli IAI1 [2] = assay: as above
# Summary of the method: as §1
# [3] = system: Klebsiella aerogenes DSM 30053; assay: as above
# Summary of the method: as §1
# [4] = system: Ruminococcus gnavus DSM 108212; assay: as above
# Summary of the method: as §1
# [5] = system: Klebsiella aerogenes DSM 30053; assay: fold change of Histamine concentration vs plate DMSO controls (fold change (ratio)); higher = more amine produced, active = hit call of the paper (significant change in both replicates, either direction)
# Summary of the method: (§2)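 Each value is the fold change relative to DMSO-only wells on the same plate. Four gut bacterial strains were grown anaerobically in mGAM at 37 °C for 27 h in 80 µL wells, starting at OD 0.1 before a 1:1 dilution, with compounds at 20 µM final (sweeteners 50 µM). Whole cultures were extracted with cold acetonitrile/methanol containing 0.1% formic acid, centrifuged, and amines were quantified by LC–triple-quadrupole MS (dynamic MRM) against external calibration curves with within-batch drift correction. Values are means of 2 biological replicates.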
# [6] = system: Clostridium sporogenes DSM 1664; assay: fold change of Tryptamine concentration vs plate DMSO controls (fold change (ratio)); higher = more amine produced, active = hit call of the paper (significant change in both replicates, either direction)
# Summary of the method: as §2
# [7] = system: Ruminococcus gnavus DSM 108212; assay: as above
# Summary of the method: as §2
# Escherichia coli IAI1 [8] = assay: fold change of Putrescine concentration vs plate DMSO controls (fold change (ratio)); higher = more amine produced, active = hit call of the paper (significant change in both replicates, either direction)
# Summary of the method: as §2
# [9] = system: Klebsiella aerogenes DSM 30053; assay: as above
# Summary of the method: as §2
# Escherichia coli IAI1 [10] = assay: fold change of Cadaverine concentration vs plate DMSO controls (fold change (ratio)); higher = more amine produced, active = hit call of the paper (significant change in both replicates, either direction)
# Summary of the method: as §2
# [11] = system: Klebsiella aerogenes DSM 30053; assay: as above
# Summary of the method: as §2
# [12] = system: Ruminococcus gnavus DSM 108212; assay: fold change of 2-Phenylethylamine concentration vs plate DMSO controls (fold change (ratio)); higher = more amine produced, active = hit call of the paper (significant change in both replicates, either direction)
# Summary of the method: as §2
Compound,growth [1],growth (Escherichia coli IAI1 [2]),growth [3],growth [4],fold change of Histamine concentration [5],fold change of Tryptamine concentration [6],fold change of Tryptamine concentration [7],fold change of Putrescine concentration (Escherichia coli IAI1 [8]),fold change of Putrescine concentration [9],fold change of Cadaverine concentration (Escherichia coli IAI1 [10]),fold change of Cadaverine concentration [11],fold change of 2-Phenylethylamine concentration [12]
CC(C)(C)C(=O)OCOC(=O)[C@@H]1N2C(=O)[C@@H](NC(=O)[C@H](N)c3ccccc3)[C@H]2SC1(C)C [Pivampicillin] (20 µM),0,0.949,0.986,0,1.04 (inactive),0.0632 (active),0.0656 (active),1.01 (inactive),1 (inactive),0.968 (inactive),0.976 (inactive),0.0585 (active)
COC(=O)Nc1nc2cc([S+]([O-])c3ccccc3)ccc2[nH]1 (stereo not drawn) [Oxfendazole] (20 µM),0.943,1.04,1.01,0.99,1.01 (inactive),1.01 (inactive),1.04 (inactive),0.99 (inactive),1.04 (inactive),0.981 (inactive),1.04 (inactive),0.999 (inactive)
CCN1/C(=C/C=C/C=C/c2sc3ccccc3[n+]2CC)Sc2ccccc21 [Dithiazanine iodide] (20 µM),0.625,0.879,0.837,1.24,0.924 (inactive),0.849 (inactive),0.749 (active),1.05 (inactive),1.01 (inactive),1.07 (inactive),0.995 (inactive),0.699 (active)
CC(=O)Oc1cc(C(F)(F)F)ccc1C(=O)O [Triflusal] (20 µM),1.01,0.971,0.952,0.878,1 (inactive),1.03 (inactive),1.01 (inactive),1.04 (inactive),0.97 (inactive),0.988 (inactive),0.992 (inactive),1.02 (inactive)
Cc1cc(C)nc(NS(=O)(=O)c2ccc(N)cc2)n1 [Sulfamethazine sodium salt] (20 µM),1.01,0.957,0.984,0.999,1.06 (inactive),1.06 (inactive),1.04 (inactive),0.93 (inactive),1.03 (inactive),0.986 (inactive),0.995 (inactive),1.07 (inactive)
N/C(=N\C(=O)c1nc(Cl)c(N)nc1N)NCc1ccccc1 [Benzamil hydrochloride] (20 µM),0.787,0.962,0.958,0.861,0.932 (inactive),1.03 (inactive),0.961 (inactive),0.807 (inactive),0.965 (inactive),1.48 (inactive),0.991 (inactive),0.936 (inactive)
Cc1c(-c2ccccc2)oc2c(C(=O)OCCN3CCCCC3)cccc2c1=O [Flavoxate hydrochloride] (20 µM),1.09,1.01,1.06,1.14,1.01 (inactive),1.05 (inactive),1.03 (inactive),1 (inactive),1 (inactive),1.03 (inactive),1 (inactive),1.02 (inactive)
NS(=O)(=O)c1cc2c(cc1Cl)NC(CC1CCCC1)NS2(=O)=O (stereo not drawn) [Cyclopenthiazide] (20 µM),1.33,1.03,0.98,0.993,1.01 (inactive),1.03 (inactive),1.04 (inactive),1.07 (inactive),1.01 (inactive),0.979 (inactive),0.996 (inactive),1.04 (inactive)
CCOc1ccc2nc3cc(N)ccc3c(N)c2c1 [Ethacridine lactate] (20 µM),0.937,0.981,0.974,0.954,0.985 (inactive),1.07 (inactive),0.856 (inactive),1.14 (inactive),1.01 (inactive),1.12 (inactive),0.993 (inactive),0.837 (inactive)
CC(=O)Oc1cc(C(C)C)c(OCCN(C)C)cc1C [Moxisylyte hydrochoride] (20 µM),1.11,1.04,1.03,1.22,0.989 (inactive),0.957 (inactive),1.04 (inactive),0.997 (inactive),1.03 (inactive),0.986 (inactive),1 (inactive),0.982 (inactive)
COc1ccccc1N1CCN(CCCCNC(=O)c2ccc3ccccc3c2)CC1 (20 µM),0.826,0.976,0.969,0.893,0.972 (inactive),1.13 (inactive),1.08 (inactive),1.04 (inactive),0.962 (inactive),0.795 (inactive),1.02 (inactive),1.3 (inactive)
CC(=O)OC[C@H]1O[C@@H](n2ncc(=O)[nH]c2=O)[C@H](OC(C)=O)[C@@H]1OC(C)=O [Azaribine] (20 µM),1.22,1.01,1,1.18,0.978 (inactive),0.997 (inactive),0.988 (inactive),1.05 (inactive),1.04 (inactive),0.944 (inactive),1.02 (inactive),0.96 (inactive)
CCOC(=O)[C@H](CCc1ccccc1)N[C@H]1CS[C@H](c2cccs2)CN(CC(=O)O)C1=O [Temocapril hydrochloride] (20 µM),1.1,1.05,1.08,1.05,0.959 (inactive),0.989 (inactive),0.991 (inactive),0.997 (inactive),1.03 (inactive),1.04 (inactive),1.01 (inactive),1.01 (inactive)
Cc1ccc2c(Cl)cc(Cl)c(O)c2n1 [Chlorquinaldol] (20 µM),0.726,0.915,0.929,0.448,1.12 (inactive),0.518 (active),0.33 (active),1.17 (inactive),1.03 (inactive),1.32 (inactive),0.978 (inactive),0.332 (inactive)
Cc1ccc(-c2cc(C(F)(F)F)nn2-c2ccc(S(N)(=O)=O)cc2)cc1 [Celecoxib] (20 µM),0.912,1.03,1,1.11,1.09 (inactive),0.967 (inactive),0.927 (inactive),1.03 (inactive),0.991 (inactive),1.06 (inactive),0.99 (inactive),0.87 (inactive)
CC(=O)NC[C@H]1CN(c2ccc(N3CCOCC3)c(F)c2)C(=O)O1 [Linezolid] (20 µM),0,0.788,0.985,0.196,0.819 (inactive),0.0335 (active),0.112 (active),0.59 (active),1 (inactive),0.777 (active),1 (inactive),0.119 (active)
COc1cc([C@@H]2c3cc4c(cc3[C@@H](O[C@@H]3O[C@@H]5CO[C@@H](C)O[C@H]5[C@H](O)[C@H]3O)[C@H]3COC(=O)[C@H]23)OCO4)cc(OC)c1O [Etoposide] (20 µM),0.285,1.05,1.2,0.101,0.858 (inactive),0.403 (active),0.248 (active),1.08 (inactive),0.982 (inactive),0.966 (inactive),1.03 (inactive),0.236 (active)
COc1ccc(-c2noc(CC(=O)O)c2-c2ccc(OC)cc2)cc1 [Mofezolac] (20 µM),0.876,1.01,1,1.21,1.05 (inactive),0.988 (inactive),0.979 (inactive),1.03 (inactive),1 (inactive),0.987 (inactive),0.993 (inactive),0.96 (inactive)
CNC1(C)C2CCC(C2)C1(C)C (stereo not drawn) [Mecamylamine hydrochloride] (20 µM),1.03,1.06,1.02,1.17,1.02 (inactive),1.06 (inactive),1.03 (inactive),0.992 (inactive),0.994 (inactive),0.968 (inactive),1 (inactive),1.06 (inactive)
CCCCOc1cc(C(=O)NCCN(CC)CC)c2ccccc2n1 [Dibucaine] (20 µM),1.14,1.01,1.06,1.02,0.93 (inactive),1.02 (inactive),1 (inactive),0.927 (inactive),0.955 (inactive),0.961 (inactive),1.03 (inactive),1.03 (inactive)
NC(N)=Nc1nc(CSCCN/C=N/S(=O)(=O)c2ccc(Br)cc2)cs1 [Ebrotidine] (20 µM),1.02,1.02,0.989,1.02,1.03 (inactive),0.91 (inactive),0.836 (inactive),0.974 (inactive),0.991 (inactive),1.06 (inactive),1.01 (inactive),0.887 (inactive)
CNCCCC12CCC(c3ccccc31)c1ccccc12 [Maprotiline hydrochloride] (20 µM),1.03,1.01,0.999,1.09,0.982 (inactive),0.973 (inactive),0.913 (inactive),1.02 (inactive),1.01 (inactive),1.03 (inactive),1.01 (inactive),0.884 (inactive)
CN1[C@@H]2CC[C@H]1C[C@@H](OC(c1ccccc1)c1ccccc1)C2 [Benztropine mesylate] (20 µM),1.11,0.99,0.975,1,1.09 (inactive),1.03 (inactive),0.964 (inactive),1.03 (inactive),1.03 (inactive),1.05 (inactive),0.995 (inactive),1 (inactive)
NS(=O)(=O)Cc1noc2ccccc12 [Zonisamide] (20 µM),0.883,1.01,0.994,1.01,1.02 (inactive),1.07 (inactive),0.863 (inactive),1.07 (inactive),1.01 (inactive),1.05 (inactive),1 (inactive),0.806 (inactive)
